# Experimental data: PubChem BioAssay (EPA / NIEHS)
# Calls of active or inactive are those of the source. Rule for the calls: active = hit-call score of the fitted dose curve at least 0.9, where 1 is the maximum; inactive = score below 0.9.
# Read-out: Broad substrate specificity ATP-binding cassette transporter ABCG2 (Homo sapiens) (UniProt Q9UNQ0)
# Experiment: LTEA_HepaRG_ABCG2: Life Technologies and Expression Analysis (LTEA) Assay for ABC Transporter (ABCG2) using HepaRG (AID 2283465)
# Conditions: mRNA level, 48 h; actives raise or lower the signal
# Description: LTEA_HepaRG is a cell based, multiplexed-readout assay that uses HepaRG, a human liver cell line, with measurements taken at 48 hours after chemical dosing on a 96-well plate.LTEA_HepaRG_ABCG2 is one of 102 assay component(s) measured in the LTEA HepaRG cell culture assay. It is a marker of Steatosis/NR mediated transport.Data from the assay component LTEA_HepaRG_ABCG2 was analyzed into 1 endpoint. This assay endpoint, LTEA_HepaRG_ABCG2, was analyzed with bidirectional fitting relative to DMSO as the negative control and baseline of activity. Using a type of inducible reporter, measures of mRNA induction for gain or loss-of-signal activity can be used to understand regulation of transcription factor activity. To generalize the intended target to other relatable targets, this assay endpoint is annotated to the transporter intended target family, where the subfamily is ABC transporter.
# A total of 1060 chemcials from the ToxCast library were tested in eight-point concentration-response experiments. Cell culture and cytotoxicity assays were conducted at Thermo Fisher Scientific's Custom Services facility (Madison, WI). A single lot of human HepaRG cells (Thermo Fisher Scientific, Frederick, MD) was used for the cell culture experiments. 96-well format collagen type I coated plates of human HepaRG cells were prepared using established methods. Briefly, cryopreserved HepaRG cells were thawed, plated at a density of approximately 100,000 cells/well in HepaRG Thaw, Plate, and General Purpose media (HPRG770, Thermo Fisher Scientific), and incubated for 48 hours. 0.5% DMSO was selected as vehicle control to balance the requisite need of DMSO in HepaRG cultures to maintain differentiation (for example, baseline metabolism, proportions of hepatocytes vs. cholangiocytes), while enabling further hepatic receptor pathway activation (for example, PXR and CAR) in response to chemical exposure. 48 hours after plating, the culture medium was replaced with HepaRG Serum-Free Incudtion Media. Cells were exposed to each test chemical in duplicate and maintained in CO2 incubators for another 48 hours. Chemical plates were thawed to room temperature and 200x concentrations of treatment groups were prepared. 8-point conentration-reponse curves were made with the highest exposure at 100 uM, followed by half-log dilutions, all in 0.5% DMSO. Each test plate contained variouse controls, induction positive controls (1mM phenobarbital), cytotoxicity positive controls ([…] aflatoxin B1), vehicle controls (0.5% DMSO), and total lysis controls (0.5% DMSO). Cell morphology images were taken using an Essen IncuCyte FLR automated microscope, with six 96-well plates imaged in about 24 minutes. Images were captured and exported and JPEG files. Spent culture media was transfered to black-well plates for the LDH assay, and remaining media was sorted at -80 C for later use. Cells were treated with RLT buffer and frozen until shipped for gene expression analysis. Total RNA was isolated from the cell suspension in 75 uL of Buffer RLT (Qiagen, Germantown, MD 20874) by Quintiles/Expression Analysis (Durham, NC) using a custom isolation procedure. Total RNA from each plate well was transferred to a preamplification plate. Fluidigm's 96.96 Dynamic ArrayTM (Fluidigm, Amsterdam, the Netherlands) technology was used for gene expression analyses by quantitative reverse transcription polymerase chain reaction (qRT-PCR, performed by Quintiles/Expression Analysis, Durham, NC)89. Standard TaqManTM Assays (Applied Biosystems/ThermoFisher Scientific, Foster City, CA) were used to assess the expression of 93 genes selected based on their selectivity and sensitivity to important hepatic receptors known to be modulated by environmental chemicals; importance in human hepatocyte functionality; and hepatotoxicity. […]
# Broad substrate specificity ATP-binding cassette transporter ABCG2 (Homo sapiens), sequence (Q9UNQ0 whole entry, looked up): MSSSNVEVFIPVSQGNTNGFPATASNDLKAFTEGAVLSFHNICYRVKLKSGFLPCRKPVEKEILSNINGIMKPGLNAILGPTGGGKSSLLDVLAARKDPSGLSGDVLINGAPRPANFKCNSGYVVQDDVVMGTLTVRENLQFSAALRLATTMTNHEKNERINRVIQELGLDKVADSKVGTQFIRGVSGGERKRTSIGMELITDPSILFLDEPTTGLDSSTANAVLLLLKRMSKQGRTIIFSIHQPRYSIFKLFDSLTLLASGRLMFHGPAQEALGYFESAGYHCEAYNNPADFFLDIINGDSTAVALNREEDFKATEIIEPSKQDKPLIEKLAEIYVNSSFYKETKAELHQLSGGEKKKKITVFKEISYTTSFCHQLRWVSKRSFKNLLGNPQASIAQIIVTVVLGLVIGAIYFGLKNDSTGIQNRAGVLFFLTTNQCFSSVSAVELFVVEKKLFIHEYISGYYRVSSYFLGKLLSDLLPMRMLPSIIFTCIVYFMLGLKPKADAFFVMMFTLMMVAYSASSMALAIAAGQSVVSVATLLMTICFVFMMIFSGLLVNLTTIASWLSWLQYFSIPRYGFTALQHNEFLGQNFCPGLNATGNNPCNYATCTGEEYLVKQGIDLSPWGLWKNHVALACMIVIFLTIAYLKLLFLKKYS
SMILES,outcome,AC50
NCC1(Cc2noc(=O)[nH]2)CCCCC1,inactive,
CNC(=O)[C@H]1O[C@@H](n2cnc3c(NCc4cc(Cl)ccc4OCc4cc(C)no4)ncnc32)[C@H](O)[C@@H]1N,inactive,
CCCCCCC(=O)OCC,inactive,
O=c1[nH]cc(F)c(=O)[nH]1,inactive,
Cc1ccccc1Cl,inactive,
Nc1ccc(S(=O)(=O)c2ccc(N)cc2)cc1,inactive,
CC(CO)OC(C)CO (stereo not given) (tested in a mixture with another compound),inactive,
CC1(C)NC(=O)NC1=O,inactive,
NS(=O)(=O)c1cc2c(cc1Cl)NCNS2(=O)=O,inactive,
CC(C)(C)c1cc(O)c(C(C)(C)C)cc1O,inactive,
C1CCC(SSC2CCCCC2)CC1,inactive,
COCCOCCOC,,1.37 µM (active)
CCCCCCCCCCCC(=O)OC,inactive,
Cc1ccc(C)c(C)c1,inactive,
Oc1ccc2ccccc2c1N=Nc1ccccc1,,30.3 µM (active)
Cc1cc(=O)[nH]c(=S)[nH]1,inactive,
COCCOC[C@H](CC1(C(=O)NC2CCC(C(=O)O)CC2)CCCC1)C(=O)Oc1ccc2c(c1)CCC2 (stereo not given in full),inactive,
Nc1ccccc1N,inactive,
CCOc1ccc2c(c1)C(C)=CC(C)(C)N2,,1.02 µM (active)
CC(C)c1ccc(C(=O)N=C(N)N)cc1S(C)(=O)=O,,0.681 µM (active)

SMILES,outcome,AC50
Cc1cccc(Nc2cc(Cl)nc(SCC(=O)O)n2)c1C,inactive,
NC(=O)Cn1c(=O)cc(CCN2CCN(c3nccc4sccc34)CC2)c2ccc(F)cc21,inactive,
CN[C@H]1CC[C@@H](c2ccc(Cl)c(Cl)c2)c2ccc(S(N)(=O)=O)cc21,inactive,
COc1ccc(C)cc1N,inactive,
CCc1c(C(=O)NN2CCCCC2)nn(-c2ccc(Cl)cc2Cl)c1-c1ccc(Br)cc1,,50 µM (active)
CCCCCCCCCCCCCCCCCC(=O)O,inactive,
CC1=C(/C=C/C(C)=C/C=C/C(C)=C/CO)C(C)(C)CCC1,,52.2 µM (active)
CCCCOC(=O)CCCCCCCCC(=O)OCCCC,inactive,
OC[C@@H](O)[C@@H](O)[C@H](O)[C@H](O)CO,inactive,
C[Si]1(C)O[Si](C)(C)O[Si](C)(C)O[Si](C)(C)O1,inactive,
Nc1nc(N)c2nc(CNc3ccc(C(=O)N[C@@H](CCC(=O)O)C(=O)O)cc3)cnc2n1,inactive,
COC(=O)c1ccc(O)cc1,inactive,
COc1ccc2c(c1)c(CC(=O)O)c(C)n2C(=O)c1ccc(Cl)cc1,inactive,
Clc1cc(Cl)c(Cl)cc1Cl,inactive,
COc1cc(-c2nc(NC(=O)c3cc4cc(C)cc(C)c4n3CC(=O)O)sc2CCC2CCCCC2)c(OC)cc1Cl,,24.5 µM (active)
CNCc1cc(F)ccc1Oc1ccc(Cl)c(Cl)c1,inactive,
CCCCCCCC=O,inactive,
O=c1c(O)c(-c2ccc(O)c(O)c2)oc2cc(O)cc(O)c12,inactive,
CCCCCC(=O)O,inactive,
Cc1ccc(Cl)cc1,inactive,
